Test results: PubChem BioAssay (EPA / NIEHS)
The source made the active and inactive calls. How the source made its calls: active means hit-call score of the fitted dose curve at least 0.9, where 1 is the maximum; inactive means score below 0.9.

Experiments:
Settings in all cases: mRNA level, 48 h; actives raise or lower the signal
[1] = read-out: Cytochrome P450 (CYP24A1), CYP24A1 (gene 1591); experiment: LTEA_HepaRG_CYP24A1: Life Technologies and Expression Analysis (LTEA) Assay for Cytochrome P450 (CYP24A1) using HepaRG (AID 2283478)
Summary of the method: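 HepaRG, 48 h chemical exposure, 8-pt half-log CRC from 100 uM, 0.5% DMSO vehicle, duplicates. Endpoint: CYP24A1 mRNA by Fluidigm TaqMan qRT-PCR, normalized ACTB/GAPDH/POLR2A; gain/loss fit vs DMSO.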

[2] = read-out: Cytochrome P450 (CYP1A2), CYP1A2 (gene 1544); experiment: LTEA_HepaRG_CYP1A2: Life Technologies and Expression Analysis (LTEA) Assay for Cytochrome P450 (CYP1A2) using HepaRG (AID 2283479)
Summary of the method: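 CYP1A2 transcript induction or loss, quantified by Fluidigm qRT-PCR against three housekeeping genes, was fitted bidirectionally against 0.5% DMSO controls. Human HepaRG cells received eight half-log concentrations from 100 uM over 48 h.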

[3] = read-out: cysteine-aspartic acid protease (CASP8), CASP8 (gene 841); experiment: LTEA_HepaRG_CASP8: Life Technologies and Expression Analysis (LTEA) Assay for cysteine-aspartic acid protease (CASP8) using HepaRG (AID 2283480)
Summary of the method: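 Concentration-response in duplicate up to 100 uM (half-log steps, 0.5% DMSO) on differentiated HepaRG cultures for 48 h. Expression change of CASP8 mRNA is determined by TaqMan qRT-PCR with housekeeping-gene normalization.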

[4] = read-out: Cytochrome P450 (CYP2B6), CYP2B6 (gene 1555); experiment: LTEA_HepaRG_CYP2B6: Life Technologies and Expression Analysis (LTEA) Assay for Cytochrome P450 (CYP2B6) using HepaRG (AID 2283481)
Summary of the method: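 HepaRG cells plated 48 h, switched to serum-free induction medium, then dosed 48 h (8 points, half-log from 100 uM, 0.5% DMSO). RNA isolated; CYP2B6 expression measured by qRT-PCR; gain or loss fitted relative to DMSO.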

[5] = read-out: Cytochrome P450 2C19 (Homo sapiens) (UniProt P33261); experiment: LTEA_HepaRG_CYP2C19: Life Technologies and Expression Analysis (LTEA) Assay for CYP2C19 using HepaRG (AID 2283482)
Summary of the method: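 Transcript levels of CYP2C19 were quantified by qRT-PCR after HepaRG cells were treated for 48 hours with test chemicals up to 100 uM (eight half-log concentrations, 0.5% DMSO vehicle). Gain or loss of signal was fitted relative to DMSO.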

[6] = read-out: CYP2C8 (gene 1558); experiment: LTEA_HepaRG_CYP2C8: Life Technologies and Expression Analysis (LTEA) Assay for CYP2C8 using HepaRG (AID 2283483)
Summary of the method: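 This is a transcriptional endpoint in HepaRG cultures: 48 h exposure, highest concentration 100 uM. CYP2C8 mRNA is quantified by TaqMan qRT-PCR.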

[7] = read-out: CYP2C9 (gene 1559); experiment: LTEA_HepaRG_CYP2C9: Life Technologies and Expression Analysis (LTEA) Assay for CYP2C9 using HepaRG (AID 2283484)
Summary of the method: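 Eight-point concentration-response (highest 100 uM, half-log dilutions) in HepaRG cells for 48 h; CYP2C9 expression by qRT-PCR normalized to ACTB, GAPDH, POLR2A. Bidirectional fit, DMSO baseline.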

[8] = read-out: CYP2E1 (gene 1571); experiment: LTEA_HepaRG_CYP2E1: Life Technologies and Expression Analysis (LTEA) Assay for CYP2E1 using HepaRG (AID 2283485)
Summary of the method: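 CYP2E1 transcript was measured by TaqMan qRT-PCR in human HepaRG cultures after 48 h chemical exposure (top 100 uM, half-log steps, 0.5% DMSO vehicle). Housekeeping-gene normalization; gain or loss fitted relative to DMSO baseline.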

[9] = read-out: CYP4A11 (gene 1579); experiment: LTEA_HepaRG_CYP4A11: Life Technologies and Expression Analysis (LTEA) Assay for CYP4A11 using HepaRG (AID 2283486)
Summary of the method: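 HepaRG, 48 h chem exposure, 8 conc (100 uM top, half-log), 0.5% DMSO vehicle; qRT-PCR readout, housekeeping-gene normalized; bidirectional curve fit vs DMSO baseline.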

[10] = read-out: Cytochrome P450 3A4 (Homo sapiens) (UniProt P08684); experiment: LTEA_HepaRG_CYP3A4: Life Technologies and Expression Analysis (LTEA) Assay for CYP3A4 using HepaRG (AID 2283487)
Summary of the method: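 Differentiated HepaRG cells in serum-free induction medium exposed in duplicate for 48 h to 8 half-log concentrations up to 100 uM in 0.5% DMSO. CYP3A4 mRNA measured by qRT-PCR normalized to ACTB, GAPDH and POLR2A; bidirectional fit versus DMSO.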

[11] = read-out: DNA damage-inducible transcript 3 (DDIT3), DDIT3 (gene 1649); experiment: LTEA_HepaRG_DDIT3: Life Technologies and Expression Analysis (LTEA) Assay for DNA damage-inducible transcript 3 (DDIT3) using HepaRG (AID 2283488)
Summary of the method: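 qRT-PCR readout (Fluidigm TaqMan), housekeeping-normalized to ACTB, GAPDH, POLR2A. HepaRG cells, 48 h exposure, 8-point half-log series from 100 uM in 0.5% DMSO, duplicates. Gain or loss of signal fitted against DMSO baseline.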

[12] = read-out: Pro-epidermal growth factor (Homo sapiens) (UniProt P01133); experiment: LTEA_HepaRG_EGF: Life Technologies and Expression Analysis (LTEA) Assay for Epidermal growth factor (EGF) using HepaRG (AID 2283489)
Summary of the method: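 HepaRG, 48 h dosing, 100 uM top, half-log x8, 0.5% DMSO. Readout: TaqMan qRT-PCR (Fluidigm array), housekeeping-normalized. Gain or loss of signal fit vs DMSO.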

[13] = read-out: Early growth response protein 1 (EGR1) transcription factor, EGR1 (gene 1958); experiment: LTEA_HepaRG_EGR1: Life Technologies and Expression Analysis (LTEA) Assay for Early growth response protein 1 (EGR1) transcription factor using HepaRG (AID 2283490)
Summary of the method: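 EGR1 expression change in human HepaRG after 48 h chemical exposure, assessed by housekeeping-normalized qRT-PCR; concentration-response up to 100 uM, fitted in both directions against DMSO controls.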

[14] = read-out: Ezrin (EZR), EZR (gene 7430); experiment: LTEA_HepaRG_EZR: Life Technologies and Expression Analysis (LTEA) Assay for Ezrin (EZR) using HepaRG (AID 2283491)
Summary of the method: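 Differentiated human HepaRG cells, 48 h after plating, were exposed in serum-free induction medium for 48 hours to eight half-log concentrations up to 100 uM in 0.5% DMSO. EZR mRNA was measured by TaqMan qRT-PCR, normalized to ACTB, GAPDH and POLR2A, and fitted bidirectionally against DMSO.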

[15] = read-out: Cytochrome P450 3A7 (Homo sapiens) (UniProt P24462); experiment: LTEA_HepaRG_CYP3A7: Life Technologies and Expression Analysis (LTEA) Assay for CYP3A7 using HepaRG (AID 2283492)
Summary of the method: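 Human HepaRG liver cells, 48 h post-plating, switched to serum-free induction medium and exposed in duplicate for 48 h. Dosing: 100 uM top, half-log dilutions, 8 points, 0.5% DMSO vehicle. Read-out: CYP3A7 mRNA, gain or loss fitted against DMSO baseline.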

[16] = read-out: CYP3A5 (gene 1577); experiment: LTEA_HepaRG_CYP3A5: Life Technologies and Expression Analysis (LTEA) Assay for CYP3A5 using HepaRG (AID 2283493)
Summary of the method: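 qRT-PCR read-out: CYP3A5 transcript in HepaRG lysates, housekeeping-normalized (ACTB/GAPDH/POLR2A), fitted bidirectionally against 0.5% DMSO baseline. Exposure 48 h, eight half-log concentrations up to 100 uM, duplicates.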

[17] = read-out: Fatty Acid-Binding Protein 1 (FABP1), FABP1 (gene 2168); experiment: LTEA_HepaRG_FABP1: Life Technologies and Expression Analysis (LTEA) Assay for Fatty Acid-Binding Protein 1 (FABP1) using HepaRG (AID 2283494)
Summary of the method: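 Values reflect bidirectional concentration-response fitting of FABP1 mRNA change against 0.5% DMSO controls. Human HepaRG cultures received eight half-log doses (top 100 uM) for 48 h; expression quantified by TaqMan qRT-PCR with housekeeping-gene normalization.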

[18] = read-out: Cytochrome P450 4A22 (Homo sapiens) (UniProt Q5TCH4); experiment: LTEA_HepaRG_CYP4A22: Life Technologies and Expression Analysis (LTEA) Assay for Cytochrome P450 4A22 (CYP4A22) using HepaRG (AID 2283495)
Summary of the method: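 Readout is CYP4A22 transcript induction or loss, quantified by qRT-PCR and normalized to ACTB, GAPDH and POLR2A. Human HepaRG cells receive test chemicals for 48 h at eight half-log concentrations from 100 uM in 0.5% DMSO.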

[19] = read-out: Cytochrome P450 7A1 (Homo sapiens) (UniProt P22680); experiment: LTEA_HepaRG_CYP7A1: Life Technologies and Expression Analysis (LTEA) Assay for Cytochrome P450 7A1 (CYP7A1) using HepaRG (AID 2283496)
Summary of the method: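 Using 0.5% DMSO as vehicle and baseline, chemicals were tested in duplicate over an 8-point range from 100 uM on HepaRG cells for 48 h; qRT-PCR signals were normalised to ACTB, GAPDH and POLR2A.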

[20] = read-out: Glutathione S-Transferase (GSTA2), GSTA2 (gene 2939); experiment: LTEA_HepaRG_GSTA2: Life Technologies and Expression Analysis (LTEA) Assay for Glutathione S-Transferase (GSTA2) using HepaRG (AID 2283497)
Summary of the method: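 Oxidative-stress marker GSTA2 is quantified by TaqMan qRT-PCR in HepaRG cultures treated 48 h across an eight-point range to 100 uM. Expression is normalized to endogenous controls and compared with 0.5% DMSO vehicle.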

Measured: outcome

Cytochrome P450 3A4 (Homo sapiens), sequence (P08684 whole entry, looked up): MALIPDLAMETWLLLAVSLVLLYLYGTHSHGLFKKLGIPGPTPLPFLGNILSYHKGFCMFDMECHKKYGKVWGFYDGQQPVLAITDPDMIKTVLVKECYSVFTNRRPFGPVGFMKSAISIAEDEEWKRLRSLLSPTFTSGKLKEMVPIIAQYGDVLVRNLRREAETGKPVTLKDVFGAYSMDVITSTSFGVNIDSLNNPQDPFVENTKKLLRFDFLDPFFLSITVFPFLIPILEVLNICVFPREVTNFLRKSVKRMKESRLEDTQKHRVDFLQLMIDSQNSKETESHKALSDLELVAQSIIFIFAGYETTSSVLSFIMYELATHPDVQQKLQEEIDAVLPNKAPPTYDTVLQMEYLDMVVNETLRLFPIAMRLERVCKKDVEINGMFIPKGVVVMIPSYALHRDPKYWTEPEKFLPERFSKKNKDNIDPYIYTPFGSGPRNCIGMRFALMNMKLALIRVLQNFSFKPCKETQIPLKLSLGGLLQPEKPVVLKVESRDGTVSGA
Cytochrome P450 2C19 (Homo sapiens), sequence (P33261 whole entry, looked up): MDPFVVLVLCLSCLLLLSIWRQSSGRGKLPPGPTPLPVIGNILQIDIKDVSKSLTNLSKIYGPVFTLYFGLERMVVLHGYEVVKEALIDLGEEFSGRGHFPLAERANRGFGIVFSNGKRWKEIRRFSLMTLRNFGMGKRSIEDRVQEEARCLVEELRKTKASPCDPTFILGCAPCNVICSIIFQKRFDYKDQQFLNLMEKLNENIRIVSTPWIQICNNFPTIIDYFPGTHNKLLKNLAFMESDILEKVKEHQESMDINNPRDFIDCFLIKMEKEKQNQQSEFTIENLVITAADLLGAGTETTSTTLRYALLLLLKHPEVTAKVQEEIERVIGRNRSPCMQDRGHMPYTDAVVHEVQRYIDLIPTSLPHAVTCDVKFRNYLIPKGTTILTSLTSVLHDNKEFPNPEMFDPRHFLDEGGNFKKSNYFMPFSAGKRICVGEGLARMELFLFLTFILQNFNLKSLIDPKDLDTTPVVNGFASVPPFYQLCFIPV
Cytochrome P450 3A7 (Homo sapiens), sequence (P24462 whole entry, looked up): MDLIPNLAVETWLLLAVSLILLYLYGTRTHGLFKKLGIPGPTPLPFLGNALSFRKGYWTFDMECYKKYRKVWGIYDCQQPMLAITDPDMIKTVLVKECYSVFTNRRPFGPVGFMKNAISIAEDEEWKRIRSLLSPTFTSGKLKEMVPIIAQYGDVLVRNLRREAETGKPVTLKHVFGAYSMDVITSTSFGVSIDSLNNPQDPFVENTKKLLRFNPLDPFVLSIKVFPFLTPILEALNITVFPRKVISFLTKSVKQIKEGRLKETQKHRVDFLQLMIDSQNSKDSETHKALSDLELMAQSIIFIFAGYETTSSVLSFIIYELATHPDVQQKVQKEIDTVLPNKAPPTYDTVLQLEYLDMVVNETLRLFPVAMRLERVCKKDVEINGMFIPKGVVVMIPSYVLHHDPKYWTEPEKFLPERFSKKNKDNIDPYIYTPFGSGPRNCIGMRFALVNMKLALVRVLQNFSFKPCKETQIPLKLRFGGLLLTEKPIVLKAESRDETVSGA

CS(=O)(=O)OCCCCOS(C)(=O)=O
inactive: [1] | [2] | [3] | [4] | [5] | [6] | [7] | [8] | [9] | [10] | [11] | [12] | [13] | [14] | [15] | [16] | [17] | [18] | [19] | [20]
